Measured values published in PubChem BioAssay (Tox21).
Values joined by “and” are separate entries in the source; they are usually repeats but may differ in a detail not shown here. Identical values can stand only once. Records with an inconclusive call do not appear. Some structures have more than one record in an assay (separate samples or runs), and their calls can disagree. Active and inactive are the calls of the source. Unless noted, calls follow the shape of the dose curve; as a rule, active = well fitted curve in the direction sought with a large enough effect in the repeat runs; inconclusive = weak or mixed curves; inactive = no such curve, though single readings can be large; an effect the other way counts as inactive or inconclusive.

Columns and labels:
[1] = qHTS RealTime-Glo MT Cell Viability Assay in HEK293 cells - 24 hour (AID 1224886); also: nearly all actives have a fitted effect of over 50% in size; also: potency is read from the fitted curve at half-maximal effect
Summary of the method: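 Tox21 10K qHTS, HEK293, 600 cells/well, RealTime-Glo reagent co-dispensed with cells; 5 h preincubation, compound by pintool, 37 C, luminescence at 0–40 h.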

[2] = qHTS RealTime-Glo MT Cell Viability Assay in HEK293 cells - 8 hour (AID 1224887); also: top concentration of the series differs between compounds; nearly all actives have a fitted effect of over 50% in size
Summary of the method: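 Luminescence, which tracks viable cell number through reduction of the prosubstrate to a NanoLuc substrate, was read over continuous 37 C culture. Cells (600/well) were premixed with reagent and rested 5 h before 23 nL of compound in DMSO was pinned.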

[3] = A CellTox Green Cytotoxicity Assay to monitor cytotoxicity in HEK293 cells - 16 hour (AID 1224888); also: nearly all actives have a fitted effect of over 35% in size
Summary of the method: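 Fluorescence from a DNA-binding dye excluded by viable cells was measured repeatedly in the same HEK293 wells (600 cells/well) during continuous compound exposure at 37 C. Each assay gives one read point: 0, 8, 16, 24, 32 or 40 h.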

[4] = qHTS RealTime-Glo MT Cell Viability Assay in HepG2 cells - 0 hour (AID 1224889); also: nearly all actives have a fitted effect of over 50% in size
Summary of the method: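 Cells + NanoLuc/prosubstrate dispensed (600 cells/well) → 5 h at 37 C/5% CO2 → compounds in DMSO transferred → 40 h incubation at 37 C, luminescence read at 0, 8, 16, 24, 32, 40 h.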

[5] = A CellTox Green Cytotoxicity Assay to monitor cytotoxicity in HepG2 cells - 8 hour (AID 1224890); also: nearly all actives have a fitted effect of over 45% in size; also: potency is read from the fitted curve at half-maximal effect
Summary of the method: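 Real-time cytotoxicity: fluorescence of a cell-impermeant cyanine dye binding DNA of dead HepG2 cells, measured repeatedly (0–40 h) during compound exposure at 37 C. Cells seeded 600/well with reagent, dosed after 5 h.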

[6] = qHTS assay to identify small molecule antagonists of the estrogen receptor alpha (ER-alpha) signaling pathway using the BG1 cell line in the presence of 0.1 nM 17-beta-estradiol - cell viability counter screen (AID 1259241); also: nearly all actives have a fitted effect of over 40% in size
Summary of the method: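 Live-cell protease activity (CellTiter-Fluor fluorescence, 30 min) was read in the same wells after VM7Luc4E2 cells had been exposed to compounds with 0.1 nM 17beta-estradiol for 22 hr at 37C.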

[7] = qHTS assay to identify small molecule antagonists of the androgen receptor (AR) signaling pathway using the MDA cell line in the presence of 0.5 nM R1881 - cell viability counter screen (AID 1259242); also: nearly all actives have a fitted effect of over 45% in size
Summary of the method: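 Live-cell protease activity was measured by CellTiter-Fluor fluorescence after 30 min. Before that, MDA-kb2 MMTV-luciferase cells had 16 hr at 37C without CO2, exposed to test compounds and 0.5 nM R1881 final.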

[8] = biological target: Estrogen receptor (Homo sapiens) (UniProt P03372); test: qHTS assay to identify small molecule antagonists of the estrogen receptor alpha (ER-alpha) signaling pathway using the BG1 cell line in the presence of 0.1 nM 17-beta-estradiol (AID 1259244); also: nearly all actives have a fitted effect of over 50% in size
Chain of Estrogen receptor (Homo sapiens) (P03372 whole entry, looked up): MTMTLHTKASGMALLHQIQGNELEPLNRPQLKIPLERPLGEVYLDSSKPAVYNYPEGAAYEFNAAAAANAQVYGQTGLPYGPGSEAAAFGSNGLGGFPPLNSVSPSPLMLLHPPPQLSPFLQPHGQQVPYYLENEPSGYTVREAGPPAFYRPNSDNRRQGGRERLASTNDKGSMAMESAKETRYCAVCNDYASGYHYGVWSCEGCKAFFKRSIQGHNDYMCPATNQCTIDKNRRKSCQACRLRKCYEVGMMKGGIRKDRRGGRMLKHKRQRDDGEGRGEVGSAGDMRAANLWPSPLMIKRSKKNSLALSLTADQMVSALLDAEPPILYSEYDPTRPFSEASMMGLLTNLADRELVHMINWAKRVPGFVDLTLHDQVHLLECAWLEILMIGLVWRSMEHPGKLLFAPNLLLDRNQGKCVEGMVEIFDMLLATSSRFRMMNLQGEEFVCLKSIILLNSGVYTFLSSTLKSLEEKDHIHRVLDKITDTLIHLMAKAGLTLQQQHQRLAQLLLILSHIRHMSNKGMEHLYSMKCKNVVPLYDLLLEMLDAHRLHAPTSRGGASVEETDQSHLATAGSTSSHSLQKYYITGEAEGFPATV
Summary of the method: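 Luciferase luminescence (ONE-Glo, 30 min at room temperature) was read after 22 hr at 37C exposure to compounds plus 17beta-estradiol at 0.1 nM final. Cells were VM7Luc4E2 with endogenous ER-alpha and an ERE-driven luciferase, pre-cultured 5 days in hormone-depleted medium.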

[9] = qHTS assay to identify small molecule HDAC inhibitors (AID 1259364); also: nearly all actives have a fitted effect of over 45% in size; also: potency is read from the fitted curve at half-maximal effect
Summary of the method: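 Luminescence read after 30 min room-temperature HDAC-Glo incubation measures cellular class I/II HDAC activity. Compounds were applied for 2 hr at 37 C to HCT-116 wild-type cells seeded the day before.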

[10] = qHTS assay to identify small molecule HDAC inhibitors - cell viability counter screen (AID 1259365)
Summary of the method: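 HCT-116 (wild type), 1,500 cells/well, overnight 37C/5% CO2; compound in DMSO 2hr; CellTiter-Glo 30min RT; luminescence read.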

[11] = qHTS assay to identify small molecule antagonists of the sonic hedgehog signaling (Shh) pathway - cell viability counter screen (AID 1259367); also: nearly all actives have a fitted effect of over 55% in size
Summary of the method: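 Viability was read by CellTiter-Fluor fluorescence in the same wells, reagent added 23 hr into compound treatment and incubated 1 hr at 37C. The 3T3 Gli1-Luc reporter cells (2,000/well) received conditioned medium after compound and ran 24 hr.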

[12] = qHTS assay to identify small molecule agonists of the sonic hedgehog signaling (Shh) pathway (AID 1259368; calls by dose curve;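 also: NIH/3T3-derived 3T3Gli1-Luc cells carrying a stable Gli1-driven firefly luciferase reporter; series mostly up to about 92 µM; nearly all actives have a fitted effect of over 15% in size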)
Summary of the method: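 Luminescence was read after 30 min at room temperature with luciferase reagent. Before that, 3T3Gli1-Luc cells (NIH/3T3 clone, stable Gli1-Luc reporter; 2,000/well) were exposed to compounds for 24 hr at 37C, 5% CO2, compounds being added 4 hr post-plating.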

[13] = qHTS assay to identify small molecule antagonists of the sonic hedgehog signaling (Shh) pathway (AID 1259369; calls by dose curve; also: nearly all actives have a fitted effect of over 45% in size; also: potency is read from the fitted curve at half-maximal effect)
Summary of the method: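 Antagonist mode: compound added to 3T3 Gli1-Luc cells followed by conditioned-medium stimulation, 24 h at 37 C, 5% CO2. Inhibition taken as loss of Gli1-driven luciferase luminescence.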

[14] = qHTS assay to identify small molecule agonists of the androgen receptor (AR) signaling pathway in the presence of an antagonist - cell viability counter screen (AID 1259379);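 also: MDA-kb2 human breast cancer cells carrying an MMTV luciferase reporter; series mostly up to about 92 µM; nearly all actives have a fitted effect of over 25% in size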
Summary of the method: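 Cytotoxicity counter-screen run in the same wells as the nilutamide-challenged (3.0 µM final) AR agonist assay in MDA-kb2 cells. Compounds tested at 15 concentrations for 16 h, 37 °C without CO2; CellTiter-Fluor fluorescence read.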

[15] = qHTS assay to identify small molecule agonists of the estrogen receptor beta (ER-beta) signaling pathway - cell viability counter screen (AID 1259380); also: nearly all actives have a fitted effect of over 30% in size; also: potency is read from the fitted curve at half-maximal effect
Summary of the method: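 Cell viability counter screen: CellTiter-Glo luminescence (30 min, room temperature) measured in the same wells as the beta-lactamase readout, after 16 hr compound exposure at 37C of ER-beta-bla HEK293T cells in 2% charcoal-stripped FBS medium.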

[16] = biological target: Androgen receptor (Homo sapiens) (UniProt P10275); test: qHTS assay to identify small molecule antagonists of the androgen receptor (AR) signaling pathway using the MDA cell line in the presence of 0.5 nM R1881 (AID 1259243); also: nearly all actives have a fitted effect of over 50% in size; also: potency is read from the fitted curve at half-maximal effect
Chain of Androgen receptor (Homo sapiens) (P10275 whole entry, looked up): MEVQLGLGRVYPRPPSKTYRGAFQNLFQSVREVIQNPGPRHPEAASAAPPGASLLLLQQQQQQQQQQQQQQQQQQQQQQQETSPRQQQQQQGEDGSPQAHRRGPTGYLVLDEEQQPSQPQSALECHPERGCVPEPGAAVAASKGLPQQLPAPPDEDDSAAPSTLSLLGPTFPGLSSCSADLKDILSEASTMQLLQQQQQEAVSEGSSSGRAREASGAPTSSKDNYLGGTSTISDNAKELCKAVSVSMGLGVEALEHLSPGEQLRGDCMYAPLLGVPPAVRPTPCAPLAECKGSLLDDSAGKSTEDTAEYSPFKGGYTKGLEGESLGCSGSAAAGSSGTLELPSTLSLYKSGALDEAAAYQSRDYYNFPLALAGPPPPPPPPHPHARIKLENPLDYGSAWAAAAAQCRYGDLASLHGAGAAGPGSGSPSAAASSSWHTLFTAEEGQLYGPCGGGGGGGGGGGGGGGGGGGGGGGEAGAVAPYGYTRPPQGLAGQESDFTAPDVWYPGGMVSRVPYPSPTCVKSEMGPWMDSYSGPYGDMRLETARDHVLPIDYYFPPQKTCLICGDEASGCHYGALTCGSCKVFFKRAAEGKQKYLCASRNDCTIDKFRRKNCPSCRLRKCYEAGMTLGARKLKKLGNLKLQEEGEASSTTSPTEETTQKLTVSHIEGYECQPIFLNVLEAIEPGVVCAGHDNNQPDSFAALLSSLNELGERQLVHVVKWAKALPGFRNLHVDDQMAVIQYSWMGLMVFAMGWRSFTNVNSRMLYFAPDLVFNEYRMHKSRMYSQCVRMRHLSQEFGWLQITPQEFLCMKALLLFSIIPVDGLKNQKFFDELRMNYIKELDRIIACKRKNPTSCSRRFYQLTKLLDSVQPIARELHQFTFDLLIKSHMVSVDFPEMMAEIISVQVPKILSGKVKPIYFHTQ
Summary of the method: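 Luminescent reporter readout (ONE-Glo, 30 min, room temperature) after 16 hr co-treatment of MDA-kb2 cells with test compounds and 0.5 nM R1881 final, at 37C without CO2. The MMTV-driven luciferase responds to both AR and GR.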

[17] = biological target: Estrogen receptor beta (Homo sapiens) (UniProt Q92731); test: qHTS assay to identify small molecule agonists of the estrogen receptor beta (ER-beta) signaling pathway (AID 1259377; active = well fitted activation curve with a large enough effect in the signal ratio in the repeat runs, not every such curve was filed as active; the % refers to the signal ratio)
Chain of Estrogen receptor beta (Homo sapiens) (Q92731 whole entry, looked up): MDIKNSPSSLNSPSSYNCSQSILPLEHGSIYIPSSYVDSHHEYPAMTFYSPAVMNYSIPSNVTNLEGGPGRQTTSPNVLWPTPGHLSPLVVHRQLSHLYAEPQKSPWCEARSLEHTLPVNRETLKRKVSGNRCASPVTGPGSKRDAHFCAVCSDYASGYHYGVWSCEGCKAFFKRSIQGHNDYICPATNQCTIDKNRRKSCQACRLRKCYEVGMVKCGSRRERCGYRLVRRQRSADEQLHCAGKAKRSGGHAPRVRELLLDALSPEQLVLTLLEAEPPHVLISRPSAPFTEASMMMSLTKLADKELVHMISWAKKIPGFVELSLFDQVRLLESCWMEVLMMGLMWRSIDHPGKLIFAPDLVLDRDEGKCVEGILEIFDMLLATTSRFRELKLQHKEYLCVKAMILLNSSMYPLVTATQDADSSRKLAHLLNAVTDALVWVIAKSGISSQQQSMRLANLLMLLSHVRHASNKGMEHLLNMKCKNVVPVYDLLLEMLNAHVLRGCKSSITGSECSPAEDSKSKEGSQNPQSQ
Summary of the method: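 Beta-lactamase reporter readout: fluorescence of LiveBLAzer B/G FRET substrate after 2 h at room temperature, following 16 h compound treatment of ER-beta-UAS-bla HEK293T cells at 37C in 2% charcoal-stripped FBS medium.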

[18] = biological target: Estrogen receptor beta (Homo sapiens) (UniProt Q92731); test: qHTS assay to identify small molecule antagonists of the estrogen receptor beta (ER-beta) signaling pathway (AID 1259378; active = well fitted inhibition curve with a large enough effect in the signal ratio in the repeat runs, not every such curve was filed as active; the % refers to the signal ratio)
Summary of the method: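 Antagonist mode: compounds added to beta-lactamase reporter HEK293T ER-beta-UAS cells stimulated with E2 (1nM final), 16 hr at 37C. LiveBLAzer B/G FRET substrate, 2 hours room temperature, fluorescence read-out.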

[19] = biological target: Androgen receptor (Homo sapiens) (UniProt P10275); test: qHTS assay to identify small molecule agonists of the androgen receptor (AR) signaling pathway in the presence of an antagonist (AID 1259381; calls by dose curve; also: nearly all actives have a fitted effect of over 15% in size)
Summary of the method: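 Agonist-mode confirmation run against 3.0 uM final nilutamide: compounds titrated at 15 concentrations onto MDA-kb2 MMTV-luciferase reporter cells. Luminescence measured with ONE-Glo following 16 hr incubation, 37C, 0% CO2.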

[20] = qHTS assay to identify small molecule agonists of the sonic hedgehog signaling (Shh) pathway - cell viability counter screen (AID 1259366); also: nearly all actives have a fitted effect of over 50% in size
Summary of the method: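 CellTiter-Fluor fluorescence read-out, 1 hr at 37C, added after 23hr compound exposure. Cells: 3T3 Gli1-Luc, an NIH/3T3 clone with stably integrated Gli1-Luc reporter, plated 4hr before compound.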

Measured: Potency

O=C1CCCN1
not listed: [16] | [17] | [18] | [19] | [20]
inactive: all other assays above

CC(C)OC(=O)Nc1ccccc1
active: [9] 27.4 µM and 24.3 µM
not listed: [16] | [17] | [18] | [19] | [20]
inactive: all other assays above

CCN(CC)c1ccccc1
not listed: [20]
inactive: all other assays above

CC(C)N1C(=O)c2ccccc2NS1(=O)=O
not listed: [16] | [17] | [18] | [19]
inactive: all other assays above

CCOP(=S)(OCC)Oc1cnc2ccccc2n1
active: [13] 27.3 µM
not listed: [9] | [16] | [19]
inactive: all other assays above

O=c1ccc(=O)[nH][nH]1
not listed: [8] | [9] | [17] | [18] | [20]
inactive: all other assays above

C#CC(C)(C)NC(=O)c1cc(Cl)cc(Cl)c1
not listed: [8] | [9] | [16] | [17] | [18] | [19]
inactive: all other assays above

Cn1cc(-c2ccccc2)c(=O)c(-c2cccc(C(F)(F)F)c2)c1
active: [15] 59.6 µM
not listed: [4] | [9] | [11] | [16] | [17] | [18] | [19] | [20]
inactive: all other assays above

O=c1n(Cl)c(=O)n(Cl)c(=O)n1Cl
not listed: [2] | [16] | [19]
inactive: all other assays above

CCNc1nc(NC(C)C)nc(SC)n1
not listed: [2] | [8]
inactive: all other assays above

CCCCN(CC)C(=O)SCCC
not listed: [2]
inactive: all other assays above

O=NN1CCCCCCC1
not listed: [9] | [16] | [17] | [18] | [19]
inactive: all other assays above

C1CN2CCN1CC2
inactive and 24.5 µM (active): [5]
not listed: [3] | [16] | [19]
inactive: all other assays above

[N-]=[N+]=[N-]
41.8 µM (active) and inactive: [16]
not listed: [2] | [17] | [18]
inactive: all other assays above

CCCC1COC(Cn2cncn2)(c2ccc(Cl)cc2Cl)O1 (stereo not given)
active: [1] 25 µM and 24.5 µM | [16] 31.2 µM and 30.6 µM | [13] 27.8 µM | [15] 61.1 µM
not listed: [2] | [8] | [14] | [17] | [18] | [20]
inactive: all other assays above

NCCc1ccc(O)cc1
60.6 µM (active) and inactive: [15]
not listed: [9] | [16] | [19] | [20]
inactive: all other assays above

Clc1cccc(Cl)c1Cl
not listed: [8] | [16] | [17] | [18] | [19] | [20]
inactive: all other assays above
